Laboratory results taken from PubChem BioAssay (EPA / NIEHS).
Records with an inconclusive call do not appear. Calls of active or inactive are those of the source. The calls were made as follows: active = hit-call score of the fitted dose curve at least 0.9, where 1 is the maximum; inconclusive = response in the unintended direction; inactive = score below 0.9.

These molecules were tested against THRA (gene 7067) (UniProt P10827) (assay: TOX21_TRA_COA_Antagonist_Followup_ratio: Tox21 Thyroid Hormone Receptor alpha Antagonism through Coactivator Recruitment Follow-Up Assay, Ratio (AID 2283953)).
Summary of the method: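 This follow-up to the GH3 luciferase screen checks specificity in a cell-free format. It measures SRC-2 coactivator peptide binding to TRα LBD by TR-FRET and scores loss of ratio signal relative to DMSO.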

Chain of THRA (gene 7067) (P10827 whole entry, looked up, the tested form may be a part): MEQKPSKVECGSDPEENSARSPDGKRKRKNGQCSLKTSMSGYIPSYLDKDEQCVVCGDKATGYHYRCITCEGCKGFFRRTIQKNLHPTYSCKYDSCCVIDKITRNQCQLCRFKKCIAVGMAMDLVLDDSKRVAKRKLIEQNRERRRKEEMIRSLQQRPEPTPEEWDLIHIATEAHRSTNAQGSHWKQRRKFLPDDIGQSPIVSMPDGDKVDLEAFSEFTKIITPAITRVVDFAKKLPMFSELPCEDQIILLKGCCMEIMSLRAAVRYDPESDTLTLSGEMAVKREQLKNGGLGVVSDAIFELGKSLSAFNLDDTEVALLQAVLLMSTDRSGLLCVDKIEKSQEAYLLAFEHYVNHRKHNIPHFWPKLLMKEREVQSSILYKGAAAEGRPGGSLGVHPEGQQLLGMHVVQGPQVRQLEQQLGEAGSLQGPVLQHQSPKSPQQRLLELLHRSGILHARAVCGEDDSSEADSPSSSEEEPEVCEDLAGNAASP

SMILES	outcome
CC(=O)O[C@@]12CO[C@@H]1C[C@H](O)[C@@]1(C)C(=O)[C@H](O)C3=C(C)[C@@H](OC(=O)[C@H](O)[C@@H](NC(=O)OC(C)(C)C)c4ccccc4)C[C@@](O)([C@@H](OC(=O)c4ccccc4)[C@H]21)C3(C)C	inactive
O=C(O)c1cccnc1Nc1cccc(C(F)(F)F)c1	inactive
C#C[C@]1(O)CC[C@H]2[C@@H]3CCC4=C(CCC(=O)C4)[C@H]3CC[C@@]21C	inactive
O=C1c2ccccc2-c2n[nH]c3cccc1c23	inactive
CCCCCCC[N+](CC)(CC)CCCCc1ccc(Cl)cc1	inactive
CC(=O)OCC(=O)[C@H]1CC[C@H]2[C@@H]3CCC4=CC(=O)CC[C@]4(C)[C@H]3CC[C@]12C	inactive
C/C=C1/C(=O)C[C@H]2[C@@H]3CCC4=CC(=O)CC[C@]4(C)[C@H]3CC[C@]12C	inactive
COc1cc(NCc2ccc3nc(N)nc(N)c3c2C)cc(OC)c1OC	inactive
COC(=O)Nc1nc2ccc(S(=O)c3ccccc3)cc2[nH]1 (configuration not stated)	inactive
Cc1ccc(Nc2nccc(N(C)c3ccc4c(C)n(C)nc4c3)n2)cc1S(N)(=O)=O	inactive

These molecules were tested against THRB (gene 7068) (UniProt P10828) (assay: TOX21_TRB_BLA_Antagonist_Followup_ratio: Tox21 Thyroid Hormone Receptor beta Antagonism Beta-lactamase (BLA) Follow-Up Assay, Ratio (AID 2283958)).
Summary of the method: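 In this antagonist-mode follow-up, a stably integrated GAL4-TRβ LBD fusion drives a UAS-beta-lactamase reporter in HEK293T cells. Loss of ratio signal relative to DMSO after 18 h treatment indicates activity; parallel CellTiter-Glo flags cytotoxicity.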

Chain of THRB (gene 7068) (P10828 whole entry, looked up, the tested form may be a part): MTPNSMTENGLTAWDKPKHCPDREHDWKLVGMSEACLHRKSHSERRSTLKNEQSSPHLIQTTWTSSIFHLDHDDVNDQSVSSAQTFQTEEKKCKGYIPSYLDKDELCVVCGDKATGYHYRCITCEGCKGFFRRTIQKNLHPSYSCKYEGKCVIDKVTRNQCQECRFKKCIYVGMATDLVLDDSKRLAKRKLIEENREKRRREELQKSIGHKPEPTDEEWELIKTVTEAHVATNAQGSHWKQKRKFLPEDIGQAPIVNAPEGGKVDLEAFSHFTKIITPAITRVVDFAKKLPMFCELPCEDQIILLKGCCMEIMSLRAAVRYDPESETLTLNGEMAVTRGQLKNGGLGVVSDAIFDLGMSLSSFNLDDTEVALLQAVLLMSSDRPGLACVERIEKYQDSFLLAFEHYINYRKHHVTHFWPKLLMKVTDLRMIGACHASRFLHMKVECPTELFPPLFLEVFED

SMILES	outcome	AC50
CC(=O)O[C@@]12CO[C@@H]1C[C@H](O)[C@@]1(C)C(=O)[C@H](O)C3=C(C)[C@@H](OC(=O)[C@H](O)[C@@H](NC(=O)OC(C)(C)C)c4ccccc4)C[C@@](O)([C@@H](OC(=O)c4ccccc4)[C@H]21)C3(C)C	inactive	
O=C(O)c1cccnc1Nc1cccc(C(F)(F)F)c1	inactive	
C#C[C@]1(O)CC[C@H]2[C@@H]3CCC4=C(CCC(=O)C4)[C@H]3CC[C@@]21C	inactive	
O=C1c2ccccc2-c2n[nH]c3cccc1c23	inactive	
CCCCCCC[N+](CC)(CC)CCCCc1ccc(Cl)cc1	inactive	
O=c1[nH]c(=O)n([C@H]2C[C@H](O)[C@@H](CO)O2)cc1C(F)(F)F	inactive	
CC(=O)OCC(=O)[C@H]1CC[C@H]2[C@@H]3CCC4=CC(=O)CC[C@]4(C)[C@H]3CC[C@]12C	inactive	
C/C=C1/C(=O)C[C@H]2[C@@H]3CCC4=CC(=O)CC[C@]4(C)[C@H]3CC[C@]12C	inactive	
Cc1nc2ccc(CN(C)c3ccc(C(=O)N[C@@H](CCC(=O)O)C(=O)O)s3)cc2c(=O)[nH]1	inactive	
COc1cc(NCc2ccc3nc(N)nc(N)c3c2C)cc(OC)c1OC	inactive	
COC(=O)Nc1nc2ccc(S(=O)c3ccccc3)cc2[nH]1 (configuration not stated)	inactive	
Cc1ccc(Nc2nccc(N(C)c3ccc4c(C)n(C)nc4c3)n2)cc1S(N)(=O)=O		14.7 µM (active)
